# An excerpt weighted towards active compounds, which were near 3.2% of everything screened.
# MEKK2 mut-MEK5: signal of MEK5 binding to mutant human MEKK2 PB1 domain; bead flow cytometry, Alexa488-MEK5 binding to MEKK2 mutant; 0.35% of 290,000 active; percent response, % at 10 µM; in the data active = percent response above about 24%, passing the limit was not always enough
# SKN-1 inh: C. elegans SKN-1 inhibition. 0.49% of 360,000 active. C. elegans VP596 Pgst-4::GFP/RFP ratio, acrylamide-induced, 24 h. inhibition, % at 21.8 µM. AID 624304;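 active = interference check ratio from 0.5 to 1.5 plus GFP to RFP signal ratio inhibition reaching or exceeding a fixed threshold, cut at about 30% in these data, passing the limit was not always enough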
# MEKK2wt PB1 HTS: raises or lowers MEK5 binding to wildtype human MEKK2 PB1 domain | bead flow cytometry, Alexa488-MEK5 binding to MEKK2 WT; actives lie on both sides | binding response (% of control), % at 10 µM | 1.1% of 290,000 active; in the data active = binding response below about 67% or above about 130%
# MEKK3 PB1 HTS: modulators (inhibitors or enhancers) of MEK5 binding to human MEKK3 PB1 domain. Q99759. bead-based flow cytometry, Alexa488-MEK5 binding to MEKK3; actives lie on both sides; 0 = blocked by unlabeled MEK5, 100 = vehicle. binding response (% of control), % at 10 µM. 1.4% of 290,000 active. AID 1529;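 active = binding response more than 3 SD above or below the average of its plate-row segment, actives on both sides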;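 also: Alexa488 bead fluorescence after subtracting the streptavidin-only scavenger bead signal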
# Target sequence (Q99759 whole entry, looked up, the tested form may be a part): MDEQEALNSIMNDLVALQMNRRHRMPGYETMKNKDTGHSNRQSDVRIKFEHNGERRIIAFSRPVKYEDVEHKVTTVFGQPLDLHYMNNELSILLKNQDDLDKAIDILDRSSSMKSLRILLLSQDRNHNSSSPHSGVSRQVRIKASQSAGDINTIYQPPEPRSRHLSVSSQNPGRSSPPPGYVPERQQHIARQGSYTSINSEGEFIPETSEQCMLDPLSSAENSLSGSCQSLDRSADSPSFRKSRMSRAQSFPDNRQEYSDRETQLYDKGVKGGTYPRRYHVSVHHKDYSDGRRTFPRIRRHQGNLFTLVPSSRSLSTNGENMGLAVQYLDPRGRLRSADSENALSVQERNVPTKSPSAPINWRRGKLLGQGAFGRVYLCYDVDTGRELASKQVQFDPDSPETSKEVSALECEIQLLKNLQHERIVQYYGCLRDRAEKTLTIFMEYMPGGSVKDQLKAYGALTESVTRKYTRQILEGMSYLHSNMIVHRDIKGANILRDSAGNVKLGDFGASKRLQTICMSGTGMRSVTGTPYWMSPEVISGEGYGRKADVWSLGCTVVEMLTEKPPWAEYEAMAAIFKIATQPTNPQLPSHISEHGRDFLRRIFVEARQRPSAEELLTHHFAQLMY
# CendR NRP1 mod: NRP-1/CendR interaction modulation; inhibition, % at 25 µM; AID 602438; 0.85% of 360,000 active; O14786; FAM-RPARPAR peptide binding to NRP-1, fluorescence polarization;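 active = inhibition or corrected inhibition above about 18%, plus a signal ratio from 0.5 to 1.5, limit read from the data, passing the limit was not always enough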
# Active calls of the source: *; nt = not tested or not shown; [ ] = dose if it differs, or a comment.
SMILES,MEKK2 mut-MEK5,SKN-1 inh,MEKK2wt PB1 HTS,MEKK3 PB1 HTS,CendR NRP1 mod
Clc1ccc(-c2cc(CSc3cccc(Cl)c3)on2)cc1,6,60*,107,104,4
CCOC(=O)CN(C#N)c1nc(C)cc(C)n1,-1,20,98,102,0
Cc1ccc(C2(C)NC(=O)N(CC(=O)NC(=O)NC(C)C)C2=O)cc1 (stereo not drawn),6,8,107,108,4
COc1cc(C(=O)OCCc2cc3ccccc3c(=O)o2)cc(OC)c1OC,nt,-5,nt,nt,8
C/C=C/c1ccc(OCCOc2ccc(C=O)cc2)c(OC)c1,3,-11,102,107,-2
CCN(CC)c1ccc2cc(-c3nc4ccccc4n3C)c(=O)oc2c1,-5,-16,86,97,-53
O=C(Cn1ccc(NC(=O)OCc2ccccc2)nc1=O)NCCCn1ccnc1,nt,0,nt,nt,33*
COc1ccccc1-n1c(SCC(=O)N2CCCC2)nnc1-c1ccccc1,-6,6,101,98,21*
C=CCN1C=C2C(=O)C(C)(OC(=O)c3cnc4ccccc4n3)C(=O)C=C2C=C1/C=C/COC (stereo not drawn),-3,3,87,79,31*
COc1ccc(S(=O)(=O)N2CCOCC2)cc1NC(=O)CCOc1ccc(C(C)(C)C)cc1,nt,4,nt,nt,-11
COC(=O)c1cc2ccc(OC)c(OC)c2c(=O)s1,4,-4,98,100,27*
COc1ccc(NC(=O)c2cccc(Oc3ccc([N+](=O)[O-])cc3Cl)c2)cc1,-2,2,93,95,3
C[C@H](NC(=O)c1nc[nH]c1C(=O)NCc1ccc(CNC(=O)OC(C)(C)C)cc1)c1ccccc1,nt,7,nt,nt,28*
O=C(O)[C@@H]1[C@H]2C[C@H]3c4[nH]c5ccccc5c4CCN3C[C@@H]2CC[C@@H]1O,nt,27,nt,nt,15
c1ccc(OCc2cc(-c3ccccc3)no2)cc1,-40,45*,100,94,5
CCOC(=O)C1CCN(C(=O)c2ccc(Cl)c(S(=O)(=O)N3CCCC3)c2)CC1,-2,-2,98,97,30*
COc1cccc2c1cc1c(=O)n(CC(=O)N3CCCCCC3)nc(C)n12,9,8,106,102,24*
CCSc1nnc(NC(=O)CN2C(=O)NC3(CCCC3)C2=O)s1,nt,-7,nt,nt,12
c1ccc2nc(-c3ccc(-n4ccnc4)cc3)ccc2c1,2,66*,100,99,-142
CCn1cc(C(=O)NCC(OC)OC)c(=O)c2cc(S(=O)(=O)N3CCC(C)CC3)ccc21,-3,3,98,100,12
COCCNC(=S)N(C)[C@H]1C[C@H]2c3cc(-c4ccccc4)ccc3CCN2C(=O)[C@H]1[C@H](C)O,nt,-3,nt,nt,-3
Cc1ccccc1-c1nc(CS(=O)CC(=O)NCc2ccc3c(c2)OCO3)c(C)o1 (stereo not drawn),5,36*,103,102,10
CCCCn1c(N)c(N(C)C(=O)c2cc3c(s2)CCCCC3)c(=O)[nH]c1=O,nt,-5,nt,nt,-3
Cc1ccc(C(C)C)c(OCCCNCc2cccnc2)c1,3,7,109,100,-18
Cc1onc(-c2ccccc2)c1-c1nnc(COC(=O)c2ccc(O)cc2)o1,nt,0,nt,nt,-6
SMILES,MEKK2 mut-MEK5,SKN-1 inh,MEKK2wt PB1 HTS,MEKK3 PB1 HTS,CendR NRP1 mod
CCOc1ccccc1NC(=O)CSc1nc(N)c(C#N)cc1C#N,3,-19,98,99,-29
O=C(Nc1ccc(Cl)cc1Cl)C1=Cc2ccccc2OC1,7,37*,104,103,-7
CC(=O)OC1COC(OC(C)=O)CO1 (stereo not drawn),nt,2,nt,nt,0
CCCCN(CC)CCCNC(=S)Nc1ccc2nc(N3CCN(CC)CC3)cc(C)c2c1,16,6,138*,115,3
O=S1(=O)C=C(Oc2ccc3ccccc3c2)c2ccccc21,2,37*,96,115,4
COc1ccccc1CNC(=O)CCNS(=O)(=O)/C=C/c1ccc(C)cc1,nt,18,nt,nt,-3
Cc1c(/C=N/Nc2nc3ccccc3[nH]2)c2ccccc2n1C,30,7,168*,98,-8
C=CCN=C(NC#N)SCc1ccccc1,8,-21,112,111,36*
COc1ccc(C(CNC(=O)c2cccc(S(=O)(=O)Nc3ccccc3OC)c2)N2CCCC2)cc1 (stereo not drawn),nt,0,nt,nt,-7
COc1ccccc1-c1ccc([C@@H]2C[C@H]3[C@@H](CN2)CON3C)cc1,nt,10,nt,nt,-25
COc1cccc2cc(C(=O)N3CC(C)OC(C)C3)c(=O)oc12 (stereo not drawn),-3,-7,99,99,5
COc1ccc(CN2CCN(S(=O)(=O)c3ccc(F)cc3)CC2)cc1OC,-18,2,22*[inhibitor],13*[inhibitor],-9
CCCCn1nnnc1C(c1cc2ccccc2o1)N1CCN(c2cc(C)nc3ccccc23)CC1 (stereo not drawn),nt,0,nt,nt,-18
Cc1ccc(Cl)c(NC(=O)COC(=O)c2nn(-c3ccccc3)cc2O)c1Cl,nt,11,nt,nt,-2
Clc1ccc(Nc2ccc(-n3ccnc3)nn2)cc1Cl,4,37*,105,109,1
Cc1cc(NC(=O)CCC(=O)N(Cc2ccco2)C2(C(=O)NC3CCCCC3)CCCC(C)C2)no1 (stereo not drawn),-7,1,96,99,10
Cc1cccc(OCc2n(CC(=O)OC3CC(C)CCC3C(C)C)c3ccccc3[n+]2C)c1 (stereo not drawn),30,5,183*,103,9
CCc1ccc(CN2C(=O)c3ccccc3C2C(=O)NC(C)CC)cc1 (stereo not drawn),1,-21,102,102,5
CCOc1cc(NC(=O)c2ccco2)c(OCC)cc1NC(=O)CCc1ccccc1OC,-5,39*,87,85,10
Brc1ccc(-c2noc(-c3ccccn3)n2)o1,5,66*,104,102,-1
Cc1c(-c2csc(N)n2)c2ccccc2n1C,1,37*,100,107,12
CC1=NN(c2ccccc2)C(=O)C1N=Nc1ccc(N)cc1 (stereo not drawn),2,41*,89,101,-13
Cc1cc(NC(=O)COc2ccc(Cl)cc2Cl)n(-c2ccccc2)n1,-1,9,97,96,4
Cc1ccc2c(c1)c1c(n2CC(O)CN2CCOCC2)CCCC1 (stereo not drawn),20,nt,19*,102,nt
O=C1CC(N2CCN(Cc3ccc4c(c3)OCO4)CC2)C(=O)N1c1cccc(Cl)c1 (stereo not drawn),1,1,106,102,37*
Cc1ccc2c(c1)c1c3n2CCN=C3CCC1,-4,-18,91,89,-8

# Compound activity as filed in PubChem BioAssay.
